# Assay results taken from the supplement of paper PMC4466140.
# Columns and labels:
# Assay in all cases: SPOT peptide array binding signal intensity (averaged, normalized) (arbitrary units (background-subtracted, floor 0; scale differs between SH3 domains)); higher = stronger binding of the SH3 domain to the peptide
# [1] = target: AgAbp1
# How it was run: (§1)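 Peptides were synthetic 15-mers on cellulose membranes, with every cysteine replaced by serine. They were incubated overnight at 4°C with GST-SH3 domains from four yeast species at 10 μg/ml in TBS-based blocking buffer. Binding signal, the replicate-averaged normalized and background-subtracted spot intensity, is in arbitrary units that differ between domains.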
# [2] = target: AgBbc1
# How it was run: as §1
# [3] = target: AgBem1-D1
# How it was run: as §1
# [4] = target: AgBzz1-D1
# How it was run: as §1
# [5] = target: AgBzz1-D2
# How it was run: as §1
# [6] = target: AgCyk3
# How it was run: as §1
# [7] = target: AgFus1
# How it was run: as §1
# [8] = target: AgHof1
# How it was run: as §1
# [9] = target: AgHse1
# How it was run: as §1
# [10] = target: AgLsb1
# How it was run: as §1
# [11] = target: AgLsb4
# How it was run: as §1
# [12] = target: AgMyo5
# How it was run: as §1
# [13] = target: AgNbp2
# How it was run: as §1
# [14] = target: AgRvs167
# How it was run: as §1
# [15] = target: AgSho1
# How it was run: as §1
# [16] = target: AgSla1-D1-D2
# How it was run: as §1
# [17] = target: AgSla1-D3
# How it was run: as §1
# [18] = target: CaAbp1-D1
# How it was run: as §1
# [19] = target: CaAbp1-D2
# How it was run: as §1
# [20] = target: CaBbc1
# How it was run: as §1
# [21] = target: CaBem1-D1
# How it was run: as §1
# [22] = target: CaBzz1-D1
# How it was run: as §1
# [23] = target: CaBzz1-D2
# How it was run: as §1
# [24] = target: CaCyk3
# How it was run: as §1
# [25] = target: CaFus1
# How it was run: as §1
# [26] = target: CaHof1
# How it was run: as §1
# [27] = target: CaHse1
# How it was run: as §1
# [28] = target: CaLsb1
# How it was run: as §1
# [29] = target: CaLsb4
# How it was run: as §1
# [30] = target: CaMyo5
# How it was run: as §1
# [31] = target: CaNbp2
# How it was run: as §1
# [32] = target: CaRvs167
# How it was run: as §1
# [33] = target: CaRvs167-3
# How it was run: as §1
# [34] = target: CaSho1
# How it was run: as §1
# [35] = target: CaSla1-D1-D2
# How it was run: as §1
# [36] = target: CaSla1-D3
# How it was run: as §1
# [37] = target: ScAbp1
# How it was run: as §1
# [38] = target: ScBbc1
# How it was run: as §1
# [39] = target: ScBem1-D1
# How it was run: as §1
# [40] = target: ScBzz1-D1
# How it was run: as §1
# [41] = target: ScBzz1-D2
# How it was run: as §1
# [42] = target: ScCyk3
# How it was run: as §1
# [43] = target: ScFus1
# How it was run: as §1
# [44] = target: ScHof1
# How it was run: as §1
# [45] = target: ScHse1
# How it was run: as §1
# [46] = target: ScLsb1
# How it was run: as §1
# [47] = target: ScLsb2
# How it was run: as §1
# [48] = target: ScLsb3
# How it was run: as §1
# [49] = target: ScLsb4
# How it was run: as §1
# [50] = target: ScMyo3
# How it was run: as §1
# [51] = target: ScMyo5
# How it was run: as §1
# [52] = target: ScNbp2
# How it was run: as §1
# [53] = target: ScPex13
# How it was run: as §1
# [54] = target: ScRvs167
# How it was run: as §1
# [55] = target: ScSho1
# How it was run: as §1
# [56] = target: ScSla1-D1-D2
# How it was run: as §1
# [57] = target: ScSla1-D3
# How it was run: as §1
# [58] = target: SpAbp1-D1
# How it was run: as §1
# [59] = target: SpBbc1
# How it was run: as §1
# [60] = target: SpBzz1-D1
# How it was run: as §1
# [61] = target: SpBzz1-D2
# How it was run: as §1
# [62] = target: SpCyk3
# How it was run: as §1
# [63] = target: SpHof1
# How it was run: as §1
# [64] = target: SpHof1-2
# How it was run: as §1
# [65] = target: SpHof1-3
# How it was run: as §1
# [66] = target: SpHse1
# How it was run: as §1
# [67] = target: SpLsb1
# How it was run: as §1
# [68] = target: SpLsb4
# How it was run: as §1
# [69] = target: SpMyo1
# How it was run: as §1
# [70] = target: SpNbp2
# How it was run: as §1
# [71] = target: SpPex13
# How it was run: as §1
# [72] = target: SpRvs167
# How it was run: as §1
# [73] = target: SpSla1-D1-D2
# How it was run: as §1
# [74] = target: SpSla1-D3
# How it was run: as §1
binder,measurement,setting,value
TEVPIPRRPPPPQAA,SPOT peptide array binding signal intensity,[1],≤ 0
same,SPOT peptide array binding signal intensity,[2],130
same,SPOT peptide array binding signal intensity,[3],≤ 0
same,SPOT peptide array binding signal intensity,[4],8
same,SPOT peptide array binding signal intensity,[5],7.5
same,SPOT peptide array binding signal intensity,[6],≤ 0
same,SPOT peptide array binding signal intensity,[7],≤ 0
same,SPOT peptide array binding signal intensity,[8],≤ 0
same,SPOT peptide array binding signal intensity,[9],≤ 0
same,SPOT peptide array binding signal intensity,[10],≤ 0
same,SPOT peptide array binding signal intensity,[11],23.5
same,SPOT peptide array binding signal intensity,[12],938
same,SPOT peptide array binding signal intensity,[13],≤ 0
same,SPOT peptide array binding signal intensity,[14],2.33
same,SPOT peptide array binding signal intensity,[15],≤ 0
same,SPOT peptide array binding signal intensity,[16],≤ 0
same,SPOT peptide array binding signal intensity,[17],1
same,SPOT peptide array binding signal intensity,[18],≤ 0
same,SPOT peptide array binding signal intensity,[19],≤ 0
same,SPOT peptide array binding signal intensity,[20],768
same,SPOT peptide array binding signal intensity,[21],≤ 0
same,SPOT peptide array binding signal intensity,[22],32
same,SPOT peptide array binding signal intensity,[23],≤ 0
same,SPOT peptide array binding signal intensity,[24],20
same,SPOT peptide array binding signal intensity,[25],≤ 0
same,SPOT peptide array binding signal intensity,[26],1
same,SPOT peptide array binding signal intensity,[27],≤ 0
same,SPOT peptide array binding signal intensity,[28],0.5
same,SPOT peptide array binding signal intensity,[29],210
same,SPOT peptide array binding signal intensity,[30],1
same,SPOT peptide array binding signal intensity,[31],204
same,SPOT peptide array binding signal intensity,[32],≤ 0
same,SPOT peptide array binding signal intensity,[33],2.75
same,SPOT peptide array binding signal intensity,[34],≤ 0
same,SPOT peptide array binding signal intensity,[35],≤ 0
same,SPOT peptide array binding signal intensity,[36],0.5
same,SPOT peptide array binding signal intensity,[37],≤ 0
same,SPOT peptide array binding signal intensity,[38],≤ 0
same,SPOT peptide array binding signal intensity,[39],≤ 0
same,SPOT peptide array binding signal intensity,[40],14
same,SPOT peptide array binding signal intensity,[41],12
same,SPOT peptide array binding signal intensity,[42],≤ 0
same,SPOT peptide array binding signal intensity,[43],1
same,SPOT peptide array binding signal intensity,[44],≤ 0
same,SPOT peptide array binding signal intensity,[45],≤ 0
same,SPOT peptide array binding signal intensity,[46],5
same,SPOT peptide array binding signal intensity,[47],≤ 0
same,SPOT peptide array binding signal intensity,[48],118
same,SPOT peptide array binding signal intensity,[49],2
same,SPOT peptide array binding signal intensity,[50],1370
same,SPOT peptide array binding signal intensity,[51],569
same,SPOT peptide array binding signal intensity,[52],12
same,SPOT peptide array binding signal intensity,[53],≤ 0
same,SPOT peptide array binding signal intensity,[54],1.83
same,SPOT peptide array binding signal intensity,[55],≤ 0
same,SPOT peptide array binding signal intensity,[56],≤ 0
same,SPOT peptide array binding signal intensity,[57],≤ 0
same,SPOT peptide array binding signal intensity,[58],≤ 0
same,SPOT peptide array binding signal intensity,[59],1.25
same,SPOT peptide array binding signal intensity,[60],37
same,SPOT peptide array binding signal intensity,[61],0.25
same,SPOT peptide array binding signal intensity,[62],≤ 0
same,SPOT peptide array binding signal intensity,[63],≤ 0
same,SPOT peptide array binding signal intensity,[64],≤ 0
same,SPOT peptide array binding signal intensity,[65],≤ 0
same,SPOT peptide array binding signal intensity,[66],8
same,SPOT peptide array binding signal intensity,[67],1
same,SPOT peptide array binding signal intensity,[68],90.5
same,SPOT peptide array binding signal intensity,[69],1920
same,SPOT peptide array binding signal intensity,[70],1
same,SPOT peptide array binding signal intensity,[71],≤ 0
same,SPOT peptide array binding signal intensity,[72],≤ 0
same,SPOT peptide array binding signal intensity,[73],≤ 0
same,SPOT peptide array binding signal intensity,[74],1
